# A selection: hits, their analogues and other compounds. The true share with any hit is near 2.4%.
# HSF1 activator = increases HSF-1 driven luciferase reporter signal. NIH3T3-HGL HSF-1 luciferase reporter, MG132, 8 h; 100% = twice DMSO control signal. 1.7% of 300,000 active. activation, % at 9 µM. AID 504408;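 active = mean replicate activation of at least 50% with a set share of replicates each reaching 50%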;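 also: 0% = median of the neutral control wells and 100% = twice that signal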
# TLR9-MyD88 inh = TLR9-MyD88 interaction inhibition. inhibition, % at 4.98 µM. AID 504734. 0.21% of 340,000 active. CHO BLA complementation TLR9-MyD88, CCF4 FRET ratio;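 active = inhibition above the mean over all tested compounds plus 3 SD, cut at about 21% in these data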;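 also: 0% = DMSO only wells and 100% = clavulanate BLA inhibitor control wells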
# NOD2-RIPK2 inh = NOD2-RIPK2 protein interaction inhibition | CHO BLA complementation NOD2-RIPK2, CCF4 ratio | O43353 | AID 624267 | 0.38% of 360,000 active | inhibition, % at 4.98 µM; in the data active = inhibition above about 21%;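 also: 0% = vehicle only and 100% = reference blocker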
# HSF1 inh = HSF1 inhibition; NIH3T3-HGL HSE-luciferase, MG132-induced, luminescence 8 h; stronger effect = lower value; AID 2098; activity change, negative = inhibition, % at 7.5 µM (by protocol); 0.77% of 300,000 active;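 active = more than half of replicate wells show activity change below -50%, luminescence cut by over half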;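 also: luciferase reports HSF-1 transcriptional activity via heat shock element; 0% = median of DMSO wells and -100% = zero luminescence signal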
# TLR4 MyD88 comp = inhibitors of human TLR4-MyD88 binding. O00206+Q99836. HeLa CL3-4 TLR4/MyD88 BLA complementation, FRET ratio. inhibition, % at 8.4 µM. 0.18% of 200,000 active; in the data active = inhibition above about 25%;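 also: 0% = vehicle and 100% = reference inhibitor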
# * marks the source's active call; other numbers are inactive results; · = no result shown.
SMILES,HSF1 activator,TLR9-MyD88 inh,NOD2-RIPK2 inh,HSF1 inh,TLR4 MyD88 comp
O=C(NC1CCCN(Cc2ccc(Cl)cc2)C1)c1c(F)cccc1F (centres undefined),13,-12,-8,-3,·
Cc1nnc(SCC2=C(C(=O)O)N3C(=O)C(NC(=O)c4cccc(F)c4F)C3SC2)s1 (centres undefined),63*,13,-2,24,8
CO[C@H]1CN(C)C(=O)c2ccc(NC(=O)C3CCC3)cc2OC[C@H](C)N(CC2CCCCC2)C[C@@H]1C,·,·,-1,·,·
ONC(=Nc1ccc(Cl)cc1)c1ccc(Cl)cc1,55*,-6,3,29,4
O=C(c1ccccc1Cl)N(Cc1ccc(Cl)c(Cl)c1)N1C(=O)CCCC1=O,-18,7,14,-6,10
COC(=O)c1ccc2nc(Nc3nc4c(F)cc(F)cc4s3)sc2c1,-90,-6,-6,-88*,-6
O=c1c(-c2nc3ccccc3s2)cccn1Cc1ccccc1,93*,-31,-6,50,-36
Cc1noc(/C=C/N(C)C)c1S(=O)(=O)N1CCN(c2ccc(F)cc2)CC1,-69,4,0,-62*,·
Cc1ccc(NC(=O)C(=O)c2c[nH]c3ccccc23)cc1,84*,4,1,55,·
CCOc1ccc(C(=O)Nc2ccc3c(c2)OCCO3)cc1,118*,-4,-1,69,·
O=C(COc1cc(Cl)ccc1Cl)N1CCNC1=O,·,3,-10,·,·
COc1ccc(N(CC(=O)NCc2ccco2)C(=O)CCC(=O)Nc2nccs2)cc1,-3,-3,6,0,·
COc1ccc(C)cc1-n1c(=O)c2ccccc2c2ccccc2c1=O,315*,-13,6,236,-5
CC(C)OC1=CC(=O)OC(c2cccc(Cl)c2)C1 (centres undefined),·,·,4,·,·
N#C/C(=C/c1ccc(Br)o1)C(N)=O,-92,1,1,-92*,3
Cc1nn(CC(=O)Nc2ccc3c(c2)nc(CCN2CCCCC2)n3C)c(=O)c2ccccc12,53*,3,-13,40,-8
COc1ccc(C2CC(=O)C3=C(C2)Nc2ncnn2C3c2ccccc2C)cc1 (centres undefined),-24,-7,-11,-5,11
CCOC(=O)c1c(C)[nH]c(C(=O)NCC(c2ccco2)N2CCCCC2)c1C (centres undefined),·,2,-1,·,·
CCSc1nnc(NC(=O)C(Cc2ccccc2)n2cccc2)s1 (centres undefined),-79,-4,-1,-75*,-7
COc1ccc(N2C(=O)c3ccccc3NC2c2ccc(OC)c(Cn3cc([N+](=O)[O-])cn3)c2)cc1 (centres undefined),-75,-7,-9,-68*,·
Cc1ccc2[nH]c(=O)c(CN(C(=O)c3cccc([N+](=O)[O-])c3)C(C)C)cc2c1,-66,8,-14,-57*,·
O=Cc1cn(CC(O)Cn2cc(C=O)c3ccccc32)c2ccccc12,10,-12,-8,1,·
COc1cccc(-c2csc3nnc(SCC(=O)c4ccc(NC(C)=O)cc4)n23)c1,·,4,-8,·,-14
O=S(=O)(Nc1ccccc1O)c1cccc2cccnc12,78*,-1,-5,36,-1
CCc1cccc(NC(=O)c2sc3nc4n(c(=O)c3c2C)CCC4)c1,55*,2,6,43,·
SMILES,HSF1 activator,TLR9-MyD88 inh,NOD2-RIPK2 inh,HSF1 inh,TLR4 MyD88 comp
O=C(Cn1ncc(N2CCOCC2)c(Cl)c1=O)c1ccc(Cl)cc1,19,5,0,23,-8
CCOc1ccc(N2CC(C(=O)NCCc3c[nH]c4ccc(C)cc34)CC2=O)cc1 (centres undefined),-64,-10,-9,-58*,·
CNc1ccc(-c2ccccc2CO)cn1,·,·,5,·,·
COc1cccc2c1C(=N)c1c(O)c3c(c(O)c1C2=O)CC(O)(C(C)=O)CC3OC1CC(N)C(O)C(C)O1 (centres undefined),·,1,0,·,·
CC(C)(C)NC(=O)NC(=O)COc1ccc(Br)cc1Br,74*,4,5,46,-9
O=C1[C@H]2CCC=C[C@H]2[C@H](c2cccc(Br)c2)N1Cc1ccccc1,·,4,-9,·,·

# Assay outcomes as filed in PubChem BioAssay.
